According to PubChem BioAssay (Tox21):
Several values for one entry are separate records, joined by “and”; a condition that tells them apart may be missing. Equal values may be shown once. More than one record can exist for a structure, and the calls need not agree. Unmarked numbers belong to inactive results. Where a call stands in place of a potency, no number is given. Activity calls are given as the source filed them. Calls follow the shape of the dose curve; as a rule, active = well fitted activation curve with a large enough effect in the signal ratio in the repeat runs (not every such curve was filed as active); inconclusive = weak or mixed curves, or effect the other way; inactive = no such curve, though single readings can be large or run the other way; the % refers to the signal ratio.

biological target: Glucocorticoid receptor (Homo sapiens) (UniProt P04150); assay: qHTS assay to identify small molecule agonists of the glucocorticoid receptor (GR) signaling pathway (AID 720691); conditions: GR-bla HeLa, beta-lactamase reporter ratio, 18 h; activation: at 62.4 µM (top of the series)
Sequence (P04150 whole entry, looked up): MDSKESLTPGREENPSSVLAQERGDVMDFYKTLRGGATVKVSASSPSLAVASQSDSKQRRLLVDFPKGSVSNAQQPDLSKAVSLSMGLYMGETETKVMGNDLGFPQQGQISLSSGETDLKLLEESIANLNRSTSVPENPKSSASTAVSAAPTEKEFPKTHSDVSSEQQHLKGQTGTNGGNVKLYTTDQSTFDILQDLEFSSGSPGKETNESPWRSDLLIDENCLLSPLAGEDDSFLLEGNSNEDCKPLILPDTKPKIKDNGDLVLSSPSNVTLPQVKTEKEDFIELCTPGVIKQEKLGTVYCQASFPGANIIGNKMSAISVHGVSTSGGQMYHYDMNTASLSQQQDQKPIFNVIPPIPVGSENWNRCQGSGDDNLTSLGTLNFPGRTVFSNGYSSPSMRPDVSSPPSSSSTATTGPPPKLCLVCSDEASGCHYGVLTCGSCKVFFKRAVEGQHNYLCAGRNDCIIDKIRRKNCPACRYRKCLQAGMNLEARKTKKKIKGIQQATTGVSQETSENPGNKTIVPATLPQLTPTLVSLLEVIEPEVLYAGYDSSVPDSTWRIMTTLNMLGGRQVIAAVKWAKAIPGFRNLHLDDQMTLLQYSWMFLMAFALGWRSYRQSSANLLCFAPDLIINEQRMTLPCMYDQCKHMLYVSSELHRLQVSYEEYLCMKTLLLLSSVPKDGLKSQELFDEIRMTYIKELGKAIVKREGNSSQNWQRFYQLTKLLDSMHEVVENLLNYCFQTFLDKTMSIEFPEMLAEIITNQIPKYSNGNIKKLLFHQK
Text: U.S. Tox21 Program National Center for Advancing Translational Sciences [NCATS] NIH Chemical Genomics Center [NCGC] U.S. Environmental Protection Agency [EPA] National Institutes of Environmental Health Sciences [NIEHS] National Toxicology Program [NTP] U.S. Food and Drug Administration [FDA] Tox21 Assay Overview: The Glucocorticoid receptor (GR) is one of the members of the nuclear receptor family of ligand-dependent transcription factors. GR plays a critical role in carbohydrate, protein and lipid metabolisms and programmed cell death. CellSensor GR-bla HeLa cell line (Invitrogen) contains a beta-lactamase reporter gene under the control of the glucocorticoid response element stably integrated into HeLa cells, a cervical cancer cell line that expresses glucocorticoid receptor. The activation of the reporter gene under culture conditions can be detected by fluorescence intensity. This cell line has been used to screen the Tox21 10K compound library and to identify the compounds that activate the GR signaling.
Tox21 Assay Protocol Summary: The GR-bla HeLa cells were dispensed at 1500 cells/6 ul/well in 1536-well black wall/clear bottom plates using a Multidrop Combi (ThermoFisher Scientific, Waltham, MA) dispenser. After the assay plates were incubated at a 37 C/5% CO2 incubator for 4 hours, 23 nL of compounds dissolved in DMSO, positive controls or DMSO only was transferred to the assay plate by a pintool station (Kalypsys, San Diego, CA). The plates were incubated at 37 C for 18 hours. After 1 uL of LiveBLAzerTM B/G FRET substrate was added using a Flying Reagent Dispenser (Aurora Discovery, San Diego, CA), the plates were incubated at room temperature for 2 hours, and fluorescence intensity was measured by an Envision plate reader (PerkinElmer, Shelton, CT).
Potency is read from the fitted curve at half-maximal effect.

| Compound | Potency | activation |
| --- | --- | --- |
| O=C(O)c1cc(O)c(O)c(O)c1 | inactive |  |
| CCCCCC/C(C=O)=C\c1ccccc1 | inactive |  |
| O=C(O)c1cc(C(=O)O)cc(S(=O)(=O)O)c1 | inactive |  |
| c1ccc2c(c1)ccc1ccccc12 | inactive |  |
| COCCCOc1ccnc(CS(=O)c2nc3ccccc3[nH]2)c1C (stereo not given) |  | 16.4% [inconclusive] (active) |
| O=C(O)c1ccccc1C(c1ccc(O)cc1)c1ccc(O)cc1 | inactive |  |
| O=C(O)CC(C(=O)O)C(CC(=O)O)C(=O)O (stereo not given) | inactive |  |
| CCCCCCOCCO | inactive |  |
| CC1=C(C)S(=O)(=O)CCS1(=O)=O | inactive |  |
| COc1cc(Cc2cnc(N)nc2N)cc(OC)c1OC | inactive |  |
| O=C(CC(C(=O)OC1CCCCC1)S(=O)(=O)O)OC1CCCCC1 (stereo not given) | inactive |  |
| CCCCCOC(C)=O | inactive |  |
| C[Si](O[Si](C)(C)C)O[Si](C)(C)C | inactive |  |
| CCCCC(CC)COC(=O)C(C#N)=C(c1ccccc1)c1ccccc1 (stereo not given) | inactive |  |
| CCCCCCCCCCCCOCCO | inactive |  |
| CCCCN(CCCC)CCCC | inactive |  |
| O=[N+]([O-])c1ccc(/C=C/c2ccc([N+](=O)[O-])cc2S(=O)(=O)O)c(S(=O)(=O)O)c1 | inactive |  |
| COc1ccc(Nc2ccccc2)c(C)c1 | inactive |  |
| O=P(OC(CCl)CCl)(OC(CCl)CCl)OC(CCl)CCl | inactive |  |
| FC(F)(F)c1ccc(Cl)c(Cl)c1 | inactive |  |

| Compound | Potency | activation |
| --- | --- | --- |
| CCOC(=O)NNc1nncc2ccccc12 | inactive |  |
| CC1CCC2CC1C2(C)C (stereo not given) | inactive |  |
| Oc1cccc2ccccc12 | inactive |  |
| O=C(OCCOCCOC(=O)c1ccccc1)c1ccccc1 | inactive |  |
| NNc1nncc2ccccc12 | inactive |  |
| CC(=O)CC(=O)Nc1ccccc1C | inactive |  |
| CCN(CC)c1ccc(C(=O)c2ccccc2C(=O)O)c(O)c1 | inactive |  |
| CCCCC(CC)COC(=O)CCCCC(=O)OCC(CC)CCCC (stereo not given) | inactive |  |
| Cc1ccc(S(N)(=O)=O)cc1 | inactive |  |
| Nc1ccccc1[N+](=O)[O-] | inactive |  |
| CC1=CC(=O)NS(=O)(=O)O1 | inactive |  |
| CN(C)CCC(c1ccc(Cl)cc1)c1ccccn1 (stereo not given) | inactive |  |
| CCCCC(CC)COC(=O)CS (stereo not given) | inactive |  |
| CC(=O)Nc1ccccc1 | inactive |  |
| O=C1CCC(N2C(=O)c3ccccc3C2=O)C(=O)N1 (stereo not given) | inactive |  |
| CC(=O)CC(=O)Nc1ccccc1 | inactive |  |
| CCCCCCCCC/C=C/CC1CC(=O)OC1=O (stereo not given) | inactive |  |
| CC(=O)OCC(=O)[C@@]12N=C(C)O[C@@H]1C[C@H]1[C@@H]3CCC4=CC(=O)C=C[C@]4(C)[C@H]3[C@@H](O)C[C@@]12C | 425 nM (active) and 155 nM (active) |  |
| CCCSc1ccc2nc(NC(=O)OC)[nH]c2c1 | inactive |  |

same assay, conditions: GR-bla HeLa, beta-lactamase reporter ratio, 18 h; at 62.4 µM (top of the series)

| Compound | activation |
| --- | --- |
| COCCCOc1ccnc(CS(=O)c2nc3ccccc3[nH]2)c1C (stereo not given) | -5.49% |
